According to PubChem BioAssay (Tox21):
“And” between values parts separate entries of the source, which are not always exact repeats. Equal values may be shown once. Records with an inconclusive call do not appear. Entries that show only a call come without a potency. A structure can be active in one record and inactive in another. The source made the active and inactive calls. Unless noted, the call rests on the fitted dose curve; in most records, active means well fitted curve in the direction sought with a large enough effect in the repeat runs; inconclusive means weak or mixed curves; inactive means no such curve, though single readings can be large; an effect the other way counts as inactive or inconclusive.

Tests used:
[1] = biological target: Thyrotropin receptor (Homo sapiens) (UniProt P16473); experiment: qHTS assay to identify small molecule antagonists of the thyroid stimulating hormone receptor (TSHR) signaling pathway (AID 1259385; calls by dose curve; further: nearly all actives have a fitted effect of over 20% in size)
Outline: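 TSHR-HEK293 cells (800/well) plated 18 h, then compounds with Ro20-1724 and TSH at 1.5 ng/mL final, 30 min at room temperature. cAMP quantified by HTRF (cAMP-d2/anti-cAMP-cryptate, 1 h); 15 concentrations in triplicate.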

[2] = qHTS assay to identify small molecule agonists of the estrogen receptor alpha (ER-alpha) signaling pathway in the presence of an antagonist - cell viability counter screen (AID 1259386);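 further: series mostly up to about 92 µM; cells exposed to compounds for 22 h at 37 °C before the viability read; nearly all actives have a fitted effect of over 30% in size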
Outline: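 Using estrogen-depleted VM7Luc4E2 cells, the 15-concentration compound series was applied together with 10.0nM ICI-182,780 and incubated 22hr at 37C/5% CO2. Cell viability was then scored by CellTiter-Fluor.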

[3] = biological target: Progesterone receptor (Homo sapiens) (UniProt P06401); experiment: qHTS assay to identify small molecule agonists of the progesterone receptor (PR) signaling pathway (AID 1346784; calls by dose curve; further: nearly all actives have a fitted effect of over 30% in size)
Outline: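 Using charcoal-stripped serum (2%) to limit endogenous steroids, PR-UAS-bla HEK 293T cells received compounds for 16 hr at 37C after 6 hr plating; beta-lactamase FRET fluorescence was recorded following 2 hr substrate loading at room temperature.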

[4] = biological target: Progesterone receptor (Homo sapiens) (UniProt P06401); experiment: qHTS assay to identify small molecule antagonists of the progesterone receptor (PR) signaling pathway (AID 1346795; active means well fitted inhibition curve with a large enough effect in the signal ratio in the repeat runs, not every such curve was filed as active; the % refers to the signal ratio)
Outline: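 Inhibition of R5020-induced (1 nM final) beta-lactamase reporter signal in PR-UAS-bla HEK293T cells was scored by FRET fluorescence after overnight (16 hr) compound treatment.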

[5] = qHTS assay to identify small molecule antagonists of the progesterone receptor (PR) signaling pathway - cell viability counter screen (AID 1346798); further: series mostly up to about 92 µM; nearly all actives have a fitted effect of over 50% in size
Outline: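 ATP content as viability readout: CellTiter-Glo luminescence, 30 min room temperature, in PR-UAS-bla HEK293T cells after 16 hr compound/R5020 treatment at 37C and 5% CO2.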

[6] = qHTS assay to identify small molecule agonists of the progesterone receptor (PR) signaling pathway - cell viability counter screen (AID 1346799; calls by dose curve; further: nearly all actives have a fitted effect of over 45% in size)
Outline: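 Cytotoxicity in PR-bla HEK293T cells: 16 h compound, 37C; CellTiter-Glo added post-FRET read; luminescence after 30 min RT.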

[7] = qHTS assay to identify small molecule antagonists of the TGF-beta/Smad signaling pathway - cell viability counter screen (AID 1346824); further: nearly all actives have a fitted effect of over 50% in size
Outline: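 SBE-bla HEK 293T cells, incubated overnight, then compound plus 0.25 ng/mL TGF-beta1 (stock added) for 5 hr at 37 C. Viability was read in the same wells by CellTiter-Glo luminescence after 30 min at room temperature.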

[8] = qHTS assay to identify small molecule agonists of the TGF-beta/Smad signaling pathway - cell viability counter screen (AID 1346829); further: top concentration of the series differs between compounds; nearly all actives have a fitted effect of over 45% in size
Outline: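 After overnight seating at 37 C and 5% CO2, reporter cells got compounds for 5 hr and FRET substrate for 2 hr; cell viability then came from CellTiter-Glo luminescence.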

[9] = qHTS assay to identify small molecule agonists of the TGF-beta/Smad signaling pathway (AID 1346859; active means well fitted activation curve with a large enough effect in the signal ratio in the repeat runs, not every such curve was filed as active; the % refers to the signal ratio; further: series mostly up to about 77 µM)
Outline: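 Stable Smad binding element-beta-lactamase HEK 293T cells; 5 hr compound exposure at 37 C under 5% CO2; 2 hr room-temperature substrate step; fluorescence excited at 405 nm, collected at 460 nm and 530 nm.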

[10] = Caspase-3/7 induction in HepG2 cells by small molecules, qHTS assay (AID 1346978); further: nearly all actives have a fitted effect of over 15% in size
Outline: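 Wild-type HepG2 cells, 2,000/well, settled 5 hr at 37 C and 5% CO2, then compound-treated for 17 hr; caspase-3/7 activity read by luminescent Caspase-Glo 3/7 after 30 min at room temperature.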

[11] = Caspase-3/7 induction in CHO-K1 cells by small molecules, qHTS cell viability counter screen (AID 1346979); further: nearly all actives have a fitted effect of over 35% in size
Outline: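 To flag cytotoxic compounds, treated CHO-K1 wild-type cells were given CellTiter-Fluor at 16hr and read fluorescently after 1hr at 37C; the caspase-3/7 luminescence was measured in these same wells.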

[12] = Caspase-3/7 induction in CHO-K1 cells by small molecules, qHTS assay (AID 1346980); further: nearly all actives have a fitted effect of over 15% in size
Outline: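 Wild-type CHO-K1 cells exposed to compounds for 17hr at 37 C, 5% CO2. Caspase-3/7 activity then measured by Caspase-Glo 3/7 luminescence after 30min at room temperature.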

[13] = Caspase-3/7 induction in HepG2 cells by small molecules, qHTS cell viability counter screen (AID 1346981); further: series mostly up to about 92 µM; nearly all actives have a fitted effect of over 30% in size
Outline: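 After a 5-hr attachment period at 37 C and 5% CO2, wild-type HepG2 cells received compounds in DMSO. Sixteen hours later CellTiter-Fluor was dispensed and the fluorescent signal quantified after a further hour.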

[14] = biological target: Nuclear receptor subfamily 1 group I member 2 (Homo sapiens) (UniProt O75469); experiment: Human pregnane X receptor (PXR) small molecule agonists, qHTS assay (AID 1346982); further: nearly all actives have a fitted effect of over 35% in size; further: potency means the concentration at half of the fitted maximal effect
Outline: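 Tox21 qHTS; PXR-Luc HepG2; compounds pinned from DMSO; 24 hr, 37 C; ONE-Glo luciferase detection, 30 min room temperature.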

[15] = biological target: Thyrotropin-releasing hormone receptor (Homo sapiens) (UniProt P34981); experiment: qHTS assay to identify small molecule antagonists of the thyrotropin-releasing hormone receptor (TRHR) signaling pathway (AID 1346877; active means well fitted inhibition curve with a large enough effect in the repeat runs, not every such curve was filed as active; further: series mostly up to about 51 µM)
Outline: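 Calcium signal in dye-loaded TRHR/HEK293 cells; compounds added 5 min before TRH (1 nM final); fluorescence monitored 3 min at 1 s steps.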

[16] = biological target: Thyrotropin-releasing hormone receptor (Homo sapiens) (UniProt P34981); experiment: qHTS assay to identify small molecule agonists of the thyrotropin-releasing hormone receptor (TRHR) signaling pathway (AID 1346891; calls by dose curve;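 further: HEK293 cells expressing TRHR with calcium dye readout; series mostly up to about 58 µM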)
Outline: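 In 1536-format, 1500 TRHR-Hek293 cells per well grew 18 h, took up calcium dye for 2 h at 37 °C, received compound, and were read kinetically; 15-point titrations, triplicates.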

[17] = Human pregnane X receptor (PXR) small molecule agonists, qHTS cell viability counter screen (AID 1346977); further: nearly all actives have a fitted effect of over 50% in size
Outline: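 Readout is CellTiter-Fluor fluorescence from PXR-Luc HepG2 cells. Plated cells rested 5hr, then were treated with compounds for 24hr at 37C and 5% CO2, with reagent present during the last hour.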

[18] = biological target: Nuclear receptor subfamily 1 group I member 2 (Rattus norvegicus) (UniProt Q9R1A7); experiment: Rat pregnane X receptor (rPXR) activation by small molecules, qHTS assay (AID 1346983); settings: rPXR luciferase reporter cells, One-Glo luminescence, 24 h; max activation: stronger effect = higher value; further: nearly all actives have a fitted effect of over 20% in size
Outline: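 Cell-based rPXR activation assay: rPXR cells, 2,000 per well, rested 5hr at 37 C, then exposed to compounds in DMSO for 24 hr at 37 C. Luciferase activity read by One-Glo luminescence after 30 min at room temperature.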

Chain of Thyrotropin-releasing hormone receptor (Homo sapiens) (P34981 whole entry, looked up): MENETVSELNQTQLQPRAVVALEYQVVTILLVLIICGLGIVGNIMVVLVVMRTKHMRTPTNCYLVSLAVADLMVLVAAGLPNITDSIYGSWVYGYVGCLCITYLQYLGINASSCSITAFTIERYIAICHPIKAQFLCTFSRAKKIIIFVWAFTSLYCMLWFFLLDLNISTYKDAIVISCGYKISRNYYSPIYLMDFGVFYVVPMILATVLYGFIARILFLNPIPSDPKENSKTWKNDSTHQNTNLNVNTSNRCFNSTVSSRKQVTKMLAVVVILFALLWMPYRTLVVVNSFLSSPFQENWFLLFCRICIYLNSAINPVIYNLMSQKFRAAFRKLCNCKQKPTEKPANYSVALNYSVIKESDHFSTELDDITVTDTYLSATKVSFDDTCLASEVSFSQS
Chain of Progesterone receptor (Homo sapiens) (P06401 whole entry, looked up): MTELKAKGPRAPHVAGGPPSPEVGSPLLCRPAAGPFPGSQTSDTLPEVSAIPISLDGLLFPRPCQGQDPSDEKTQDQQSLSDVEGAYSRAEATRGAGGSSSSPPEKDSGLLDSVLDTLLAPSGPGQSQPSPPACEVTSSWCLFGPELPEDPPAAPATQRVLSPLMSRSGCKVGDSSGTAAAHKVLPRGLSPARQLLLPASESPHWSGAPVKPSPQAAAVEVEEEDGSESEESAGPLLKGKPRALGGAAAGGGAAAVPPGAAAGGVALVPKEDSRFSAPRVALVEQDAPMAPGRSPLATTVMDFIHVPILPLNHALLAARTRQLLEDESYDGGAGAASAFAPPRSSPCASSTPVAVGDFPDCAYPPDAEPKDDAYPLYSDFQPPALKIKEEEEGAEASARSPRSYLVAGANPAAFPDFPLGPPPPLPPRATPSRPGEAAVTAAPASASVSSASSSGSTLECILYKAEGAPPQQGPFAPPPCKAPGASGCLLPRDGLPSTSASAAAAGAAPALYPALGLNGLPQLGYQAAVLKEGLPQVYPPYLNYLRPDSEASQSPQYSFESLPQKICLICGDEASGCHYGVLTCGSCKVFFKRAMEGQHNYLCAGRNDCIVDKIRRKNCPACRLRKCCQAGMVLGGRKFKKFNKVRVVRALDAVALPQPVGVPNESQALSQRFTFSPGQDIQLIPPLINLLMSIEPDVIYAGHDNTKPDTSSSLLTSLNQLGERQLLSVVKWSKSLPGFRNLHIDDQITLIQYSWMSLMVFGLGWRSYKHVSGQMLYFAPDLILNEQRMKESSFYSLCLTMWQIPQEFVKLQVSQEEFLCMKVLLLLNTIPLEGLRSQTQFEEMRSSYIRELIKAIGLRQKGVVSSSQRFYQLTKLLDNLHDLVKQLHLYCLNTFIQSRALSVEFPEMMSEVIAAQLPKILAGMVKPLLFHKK
Chain of Nuclear receptor subfamily 1 group I member 2 (Homo sapiens) (O75469 whole entry, looked up): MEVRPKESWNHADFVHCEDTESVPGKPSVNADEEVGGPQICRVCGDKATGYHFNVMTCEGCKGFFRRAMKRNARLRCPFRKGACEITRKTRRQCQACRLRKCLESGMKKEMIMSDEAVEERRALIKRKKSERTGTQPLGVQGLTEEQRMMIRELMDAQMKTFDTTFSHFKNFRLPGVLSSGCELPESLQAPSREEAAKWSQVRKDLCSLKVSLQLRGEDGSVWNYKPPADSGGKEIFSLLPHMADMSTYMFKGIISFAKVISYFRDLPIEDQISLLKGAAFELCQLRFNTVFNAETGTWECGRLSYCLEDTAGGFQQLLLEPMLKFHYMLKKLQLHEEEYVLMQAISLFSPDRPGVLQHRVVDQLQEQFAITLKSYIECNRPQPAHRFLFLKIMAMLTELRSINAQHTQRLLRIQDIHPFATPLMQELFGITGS
Chain of Thyrotropin receptor (Homo sapiens) (P16473 whole entry, looked up): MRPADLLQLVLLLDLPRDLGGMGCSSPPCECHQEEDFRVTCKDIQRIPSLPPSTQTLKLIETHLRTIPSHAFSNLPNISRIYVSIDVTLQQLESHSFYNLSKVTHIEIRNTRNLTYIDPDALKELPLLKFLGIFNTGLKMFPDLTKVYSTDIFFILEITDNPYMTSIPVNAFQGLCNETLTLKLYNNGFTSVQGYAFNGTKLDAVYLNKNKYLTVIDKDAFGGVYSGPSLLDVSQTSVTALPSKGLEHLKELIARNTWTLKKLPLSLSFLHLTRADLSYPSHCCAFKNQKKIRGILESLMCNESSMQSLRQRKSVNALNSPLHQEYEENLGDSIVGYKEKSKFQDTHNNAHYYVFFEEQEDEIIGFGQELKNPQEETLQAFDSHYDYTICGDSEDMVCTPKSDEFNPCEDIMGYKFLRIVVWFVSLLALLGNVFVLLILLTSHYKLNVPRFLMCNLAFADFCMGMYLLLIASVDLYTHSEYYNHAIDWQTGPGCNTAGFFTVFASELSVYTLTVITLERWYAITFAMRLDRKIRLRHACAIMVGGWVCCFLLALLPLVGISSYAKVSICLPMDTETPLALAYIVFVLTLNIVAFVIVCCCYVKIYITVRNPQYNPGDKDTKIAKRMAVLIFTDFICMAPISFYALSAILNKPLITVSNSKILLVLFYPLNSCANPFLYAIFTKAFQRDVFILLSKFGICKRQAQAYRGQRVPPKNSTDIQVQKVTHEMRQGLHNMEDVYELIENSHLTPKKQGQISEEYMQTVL
Chain of Nuclear receptor subfamily 1 group I member 2 (Rattus norvegicus) (Q9R1A7 whole entry, looked up): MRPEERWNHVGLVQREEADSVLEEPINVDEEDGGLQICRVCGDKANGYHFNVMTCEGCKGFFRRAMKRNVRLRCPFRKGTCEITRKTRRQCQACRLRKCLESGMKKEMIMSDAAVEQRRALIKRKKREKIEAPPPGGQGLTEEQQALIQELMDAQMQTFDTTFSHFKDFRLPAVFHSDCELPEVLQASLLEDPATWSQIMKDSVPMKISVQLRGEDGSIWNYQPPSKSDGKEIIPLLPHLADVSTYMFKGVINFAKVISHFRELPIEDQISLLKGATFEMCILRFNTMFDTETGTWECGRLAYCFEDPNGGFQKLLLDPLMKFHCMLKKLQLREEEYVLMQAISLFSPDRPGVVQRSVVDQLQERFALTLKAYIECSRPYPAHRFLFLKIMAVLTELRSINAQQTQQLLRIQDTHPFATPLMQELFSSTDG

SMILES | Potency [1] | Potency [2] | Potency [3] | Potency [4] | Potency [5] | Potency [6] | Potency [7] | Potency [8] | outcome [9] | Potency [10] | Potency [11] | Potency [12] | Potency [13] | Potency [14] | Potency [15] | Potency [16] | Potency [17] | max activation [18]
CCCCOCCOCCO | inactive | inactive | inactive | inactive | inactive | inactive | inactive | inactive | inactive | inactive | inactive | inactive | inactive | inactive |  |  |  | 
O=C(c1ccccc1)c1ccccc1O | inactive | inactive | inactive | inactive | inactive | inactive | inactive | inactive | inactive | inactive | inactive | inactive | inactive | inactive | inactive | inactive | inactive | 
O=CCc1ccccc1 | inactive | inactive | inactive | inactive | inactive | inactive | inactive | inactive | inactive | inactive | inactive | inactive | inactive | inactive | inactive | inactive |  | 
CC(C)=CCCC(C)CCO (stereo not given) | inactive | inactive | inactive | inactive | inactive | inactive |  | inactive | inactive | inactive | inactive | inactive |  | inactive | inactive | inactive | inactive | 
COc1c(Cl)c(Cl)c(Cl)c(Cl)c1Cl | inactive | inactive | inactive | inactive | inactive | inactive |  | inactive | inactive | inactive | inactive | inactive |  | inactive | inactive | inactive | inactive | 
CC1=CC2C3CC(C=C3C)C2C1 (stereo not given) | inactive | inactive | inactive | inactive | inactive | inactive | inactive | inactive | inactive | inactive | inactive | inactive |  | inactive and 27.3 µM (active) |  |  | inactive | 
Cc1ncc[nH]1 | inactive | inactive | inactive | inactive | inactive | inactive | inactive | inactive | inactive | inactive | inactive | inactive |  |  |  |  |  | 1.32% (inactive)
Cc1ccc(C)c(O)c1C | inactive | inactive | inactive | inactive | inactive | inactive | inactive | inactive | inactive | inactive | inactive | inactive |  | inactive | inactive | inactive | inactive | 
